Hits are enriched below; roughly 21% of the tested compounds scored in any of these assays.
DT40 TDP1 CPT = qHTS for Inhibitors of human tyrosyl-DNA phosphodiesterase 1 (TDP1): qHTS in cells in presence of CPT | chicken DT40 Tdp1-/-;hTDP1 cells + 20 nM CPT, ATP luminescence, 48 h | Potency, µM (series often up to 46.2 µM), inactives show at the top dose activity change, negative = growth inhibition, most hits filed as inhibitors | actives 12% (n = 420,000) | AID 686979, 2013; further: potency means the concentration at half of the fitted maximal effect; on the % scale 0 is the no-effect control and ±100 the full control effect; nearly all actives have a fitted effect of over 55% in size
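Cell growth measured by CellTiter-Glo luminescence after a minimum 48 h, 37 C compound exposure with 20 nM CPT in Tdp1-knockout DT40 cells stably expressing hTDP1, seeded 400/well; qHTS titration format.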
DT40 TDP1 no CPT = qHTS for Inhibitors of human tyrosyl-DNA phosphodiesterase 1 (TDP1): qHTS in cells in absence of CPT; DT40 Tdp1-/- hTDP1 cells, no CPT, ATP luminescence, 48 h; Potency, µM (top dose mostly 46.2 µM), for inactives: top-dose activity change, negative = growth inhibition, usual class: inhibitors; actives 15% (n = 420,000); further: potency means the concentration at half of the fitted maximal effect; on the % scale 0 is the no-effect control and ±100 the full control effect; nearly all actives have a fitted effect of over 55% in size
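Growth of hTDP1-complemented DT40 Tdp1-knockout cells is measured by ATP luminescence after at least 48 hr compound exposure at 37 °C, with DMSO substituting for the 20 nM CPT used in the parallel screen.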
D3 antag = qHTS of D3 Dopamine Receptor Antagonist: qHTS | D(3) dopamine receptor (Homo sapiens), P35462 | D3R cells, DiscoveRx beta-arrestin luminescence, antagonist mode; hits give low values | max response, negative = inhibition, % | actives 2.5% (n = 360,000); in the data active means max response below about -50%; inconclusive means no clear call, values can overlap the other calls; further: on the % scale 0 is the no-effect control and ±100 the full control effect
Target sequence (P35462 whole entry, looked up): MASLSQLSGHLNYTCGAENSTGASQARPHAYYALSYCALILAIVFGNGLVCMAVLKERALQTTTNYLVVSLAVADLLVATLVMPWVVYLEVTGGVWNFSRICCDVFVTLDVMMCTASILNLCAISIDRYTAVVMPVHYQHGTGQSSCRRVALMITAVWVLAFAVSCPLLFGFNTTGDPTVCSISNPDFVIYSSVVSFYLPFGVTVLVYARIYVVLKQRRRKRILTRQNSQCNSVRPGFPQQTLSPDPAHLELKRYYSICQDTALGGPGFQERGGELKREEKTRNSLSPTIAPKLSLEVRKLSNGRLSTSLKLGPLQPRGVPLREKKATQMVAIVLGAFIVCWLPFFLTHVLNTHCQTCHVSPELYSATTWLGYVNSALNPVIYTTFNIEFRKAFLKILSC
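Cells plated overnight at 1500 cells/well, then exposed to library compounds with dopamine controls for 90 minutes at 37 degrees C. DiscoveRx reagent added for 30–60 minutes at room temperature; luminescence read, quantitative HTS format.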
D3 ag = qHTS of D3 Dopamine Receptor Agonist: qHTS | D3R DiscoveRx beta-arrestin cells, luminescence, 90 min | D(3) dopamine receptor (Homo sapiens), P35462 | AID 652048, 2013 | max activation, % | actives 0.58% (n = 410,000); in the data active means max activation above about 30%; further: 0% is about no effect
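Agonist-mode cell screen: cells plated at 1500/well and incubated overnight at 37 °C, then exposed to library compounds for 90 min at 37 °C. Detection reagent was added for 30–60 min at room temperature, and luminescence was read.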
ClpP mod = qHTS Assay for Activators of ClpP. Potency, µM (titrated, usually from 57.5 µM), inactives show at the top dose activity change, negative = active. AID 651965, 2013. ATP-dependent Clp protease proteolytic subunit (Bacillus subtilis (strain 168)), P80244. purified B. subtilis ClpP, FRET peptide cleavage, 20 min. actives 1.9% (n = 340,000); active means well fitted falling curve with a large enough effect; inconclusive means small, poorly fitted or top-dose-only effect; inactive means no such curve, though single readings can be large or run the other way; further: potency means the concentration at half of the fitted maximal effect; the source files actives as falling curves though it sought activators and does not explain the sign; nearly all actives have a fitted effect of over 65% in size
Target sequence (P80244 whole entry, looked up): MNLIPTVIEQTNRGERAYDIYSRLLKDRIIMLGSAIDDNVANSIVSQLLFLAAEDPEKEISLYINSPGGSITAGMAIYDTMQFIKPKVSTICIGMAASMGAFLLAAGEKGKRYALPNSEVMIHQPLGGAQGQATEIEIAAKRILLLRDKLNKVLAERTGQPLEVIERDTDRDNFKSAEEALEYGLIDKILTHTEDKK
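FRET quenching reversal measured ClpP activation: 10 microg/mL B. subtilis ClpP at pH 8 with the FRET-FV decapeptide, read at 430 nm after 320 nm excitation. The 20-min minus 0-min signal was scaled between DMSO/no-enzyme wells and ADEP (5.8 microM final).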
IL1B secr inh = qHTS for Inhibitors of Inflammasome Signaling: IL-1-beta AlphaLISA Primary Screen. activity change, % at 57.5 µM. AID 743279, 2014. THP-1 LPS/ATP IL-1B secretion, AlphaLISA, 16 h; hits give low values. actives 4.7% (n = 360,000); in the data active means activity change below about -50%; inconclusive means mostly about -30% to -49%; further: on the % scale 0 is the no-effect control and ±100 the full control effect
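THP-1 cells pretreated 1 hr with compounds (up to 57.5 uM final), then stimulated with LPS (250 ng/mL final) plus ATP (1.25 mM final); secreted IL-1B measured by AlphaLISA after 16 hr, decreased signal indicating inhibition.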
An asterisk follows results filed as active; ? = inconclusive; . = no result given. Unless noted, the call rests on the fitted dose curve; in most records, active means well fitted inhibition curve with a large enough effect; inconclusive means small, poorly fitted or top-dose-only effect; inactive means flat fitted curve, though single readings scatter.

SMILES	DT40 TDP1 CPT	DT40 TDP1 no CPT	D3 antag	D3 ag	ClpP mod	IL1B secr inh
CCOC(=O)C1CCCN(C(=O)Cn2cnc3c2c(=O)n(C)c(=O)n3C)C1 (stereo unspecified)	-2.6%	0.0%	15.0	31.8*	0.7%	2.8
COc1cc2c(cc1OC)C(c1cc(OC)c(OC)cc1[N+](=O)[O-])N(C(C)=O)CC2 (stereo unspecified)	-16.5%	-24.0%	-1.5	1.2	1.5%	-18.6
Cc1cc2nc(-c3ccc(C#N)cc3)c(Cc3ccsc3)n2c(C)c1Br	16.4µM*	16.4µM*	33.3	3.9	-2.2%	4.4
COc1ccc(CSC(=S)NNc2ccccc2)cc1	?	18.4µM*	-26.5	-2.5	-0.1%	40.5
O=S(=O)(NCc1ccco1)c1cnc(Cl)c(Br)c1	-3.6%	4.6%	-18.5	-5.0	-1.0%	.
CCc1ccccc1NC(=S)N1CCN(c2ccccc2F)CC1	-19.5%	?	-1.4	-3.9	1.0%	6.4
CCOc1ccc(Nc2ccc(N)c(S(=O)(=O)O)c2)cc1	7.6%	5.3%	-11.8	15.4	.	13.9
COc1c(/C=C2\SC(=Nc3ccccc3Cl)NC2=O)cccc1[N+](=O)[O-]	-6.2%	-23.1%	-9.3	4.6	1.1%	-13.4
CCc1nnc(NC(=O)c2ccc(-c3ccc(C(C)=O)cc3)o2)s1	-15.9%	4.9%	4.6	9.1	4.1%	?
CCc1ccccc1Nc1nc(N)nc(CSCC(=O)Nc2ccc(C)c(C)c2)n1	0.2%	?	5.3	-5.9	1.4%	-9.5
CC(C)CCNC(=O)C(=O)Nc1cc2c3c(c1)CC(=O)N3CCC2	-4.7%	21.6%	11.6	39.1*	2.2%	26.8
CCOc1ccc(-c2n[nH]c(=S)n2Cc2ccccc2)cc1	?	20.6µM*	-14.1	-17.1	-19.0%	-13.5
COc1ccc(C2=CC(=O)OC(C)(c3ccccc3)O2)cc1 (stereo unspecified)	?	?	-19.1	-8.6	-17.0%	9.9
CCC(C(=O)NC1CCCCC1)n1c(SCc2cccc(C)c2)nc2ccncc21 (stereo unspecified)	25.9µM*	?	-0.6	-0.3	-13.9%	-21.4
N#Cc1ccccc1NC(=O)CSc1nnc(-c2ccccc2)n1-c1ccccc1	23.1µM*	?	6.7	-1.8	-9.8%	25.6
CCOC(=O)c1c(C)[nH]c(CCC(=O)NCc2cccc(C)c2)c1C	?	16.4µM*	.	-5.4	0.7%	.
CN1c2cccc3cccc(c23)N(C)C1c1cccs1	-3.7%	-14.0%	0.0	-2.8	93.1%	2.2
O=C(NNC(=O)c1cc(Cl)ccc1O)c1ccc(NS(=O)(=O)c2cccs2)cc1	3.1%	9.9%	0.6	3.6	20.3%	50.6
COc1ccc(S(=O)(=O)N2CCCCCC2)cc1C(=O)N(C)Cc1cccs1	-18.8%	-20.7%	5.8	0.8	-1.0%	-14.6
CC1(C)OC(=O)C2=C(C[C@@H](CCOCc3ccccc3)O[C@H]2c2ccc(F)cc2)O1	?	?	4.0	9.1	-1.8%	6.6
O=C(c1ccc([N+](=O)[O-])o1)N1CCc2ccccc21	10.3µM*	11.6µM*	10.0	4.6	0.4%	?
CC(C)CC1C(=O)N(Cc2cn(CCC3OCCO3)nn2)CCS(=O)(=O)N1Cc1ccc(-c2ccc(F)nc2)cc1 (stereo unspecified)	0.3%	-24.4%	32.3	10.1	2.0%	7.8
CN(C(=O)c1cccc(NC(=O)C2CCN(C(=O)OC(C)(C)C)CC2)c1)C1CCCCC1	20.6µM*	13µM*	-10.4	4.3	-0.9%	3.1
CNC(=O)/C(C#N)=C/c1c(N2CC(C)OC(C)C2)nc2ccccn2c1=O (stereo unspecified)	3.4%	-24.4%	-0.7	0.2	28.2µM*	0.2
Cc1ccc(CNC(=O)[C@@H](NC(=O)C2CCN(C(=O)[C@@H](N)CC(C)C)CC2)C(C)C)cc1	-18.4%	-21.3%	0.9	-3.1	-1.1%	-15.8
SMILES	DT40 TDP1 CPT	DT40 TDP1 no CPT	D3 antag	D3 ag	ClpP mod	IL1B secr inh
CCc1nc2ccc(C(=O)NCc3ccc(OC)cc3)cn2c1N(C)Cc1ccc(OC)cc1	?	20.6µM*	8.9	4.9	0.1%	-11.1
O=C(NCC(c1ccco1)S(=O)(=O)c1cccs1)c1ccccc1 (stereo unspecified)	?	?	.	0.3	-1.3%	.
CCC(C(=O)NC1CCCCC1)n1c(SCc2cccc(F)c2)nc2ccncc21 (stereo unspecified)	?	?	5.1	-16.8	-18.3%	-6.7
O=C(CCCN1C(=O)C(c2ccccc2)Oc2cccnc21)Nc1ccccc1Cl (stereo unspecified)	-5.5%	-13.6%	-3.8	-4.7	0.7%	-15.0
CCC(=O)N1c2ccccc2CC1C(=O)NCCN1CCN(c2cccc(C)c2C)CC1 (stereo unspecified)	23.1µM*	?	.	-17.5	-0.2%	.
O=c1c2c(nc3cc(-c4ccccc4)[nH]n13)CCS2	-4.6%	-23.9%	-3.0	1.5	10µM*	-2.5
CC(=O)c1c(O)c(C)c(-c2ccccc2)n(-c2ccccc2)c1=O	?	?	?	-10.2	22.4µM*	0.0
COc1ccc(CNC(=O)C2CCC(CNS(=O)(=O)c3ccc(C)cc3)CC2)cc1 (stereo unspecified)	?	?	-10.6	0.5	0.2%	-1.5
COC(=O)c1ccc(C2c3[nH]c4ccccc4c3C[C@H]3C(=O)N(C4CCN(Cc5ccccc5)CC4)CC(=O)N23)cc1 (stereo partly specified)	?	?	-61.2*	-21.5	-9.5%	0.0
O=[N+]([O-])c1c(NCc2ccccc2)cc(N2CCc3ccccc3C2)c2nonc12	?	20.6µM*	-0.4	-7.2	1.2%	-5.3
CCOC(=O)N1CCc2c(sc(NCc3ccc(N(C)C)cc3)c2C(=O)Nc2ccc(OC)cc2)C1	20.6µM*	?	.	8.0	-1.1%	.
COc1ccccc1C(CC(=O)O)c1ccc2c(c1)OCO2 (stereo unspecified)	-0.7%	26.6%	7.2	-3.6	0.5%	42.8
COc1ccc(CC(=O)NCC(c2cccs2)S(=O)(=O)c2ccc(C)cc2)cc1 (stereo unspecified)	?	25.9µM*	.	-14.2	1.9%	.
COCCCn1c(C)nc2c(c1=O)c1nc3ccccc3nc1n2CCc1ccccc1	?	16.4µM*	41.0	-1.3	?	-12.0
Cc1ccc(-n2ncc3c2CC(C)(C)CC3NC(=O)CCn2cncn2)cc1 (stereo unspecified)	3.5%	-1.3%	17.4	1.2	-1.3%	4.8
CC1CN(c2ncnc3c2oc2ccccc23)CC(C)O1 (stereo unspecified)	?	20.6µM*	39.6	0.6	-0.4%	-1.5
COc1ccnc(CSC(N)=Nc2ccccc2OC)c1	?	12.6µM*	-75.1*	-2.7	-3.9%	-10.5
